According to ChEMBL document CHEMBL4513216, “Probing the Open Global Health Chemical Diversity Library for Multistage-Active Starting Points for Next-Generation Antimalarials” (ACS Infect Dis, 2020):
In all, about 69,000 compounds went through this assay and about 8,600 (12%) showed an effect of 50% or more. For the sample, strong results were picked, then their nearest neighbours and some compounds at random.

Test system: Plasmodium berghei
Test: Screen against P. berghei liver stage (PbLuc), transformed with Luciferase, at 10uM
Type: functional, HepG2
Details: tested at 10 uM

Structure (SMILES)	INHIBITION [%]
O=S1(=O)COCCN1Cc1ccc(F)c(F)c1	29.9
Cn1nc(CNC(=O)c2ccc3c(c2)OCO3)c2c1CCOC2	40.8
CN(C(=O)CN1CCCC1Cc1ccccc1)c1ccccc1 (configuration not stated)	68
COCc1nc(C(=O)N2CCCC(n3nc(C)cc3C)C2)cs1 (configuration not stated)	25.1
Cc1ccc(-c2nc(CNCCn3cccn3)cs2)o1	10.8
Cn1cnc2c1CCN(CCS(=O)(=O)c1ccc(Cl)cc1)C2	52.3
CC(C)(C)n1ncc2c(=O)n(CC(=O)NCc3ccco3)cnc21	-28.5
CNC(=O)C1Cn2ccnc2C2(CCN(Cc3nccs3)CC2)O1 (configuration not stated)	55.5
CC(=O)N(CCc1nc(-c2cc(C(N)=O)co2)cs1)C(C)C	-49.3
Cc1c(-c2cnn(C)c2)nc(N)c(C#N)c1-c1ccc(CO)o1	88
CC(=O)N1CCC(NC(=O)Cc2nc3nc(C)cc(C)n3n2)CC1	4.25
Cc1ccccc1NC1CCN(C(=O)CCc2ccco2)CC1	-26.6
Cc1nc(CN2CCCC(N(C)CCCc3ccccc3)C2)no1 (configuration not stated)	-11.4
CCS(=O)(=O)CCCOc1nc(-c2ccccc2Cl)no1	50
COCCn1cc(CCC(=O)Nc2c(C)nn(C)c2C)c2ccccc21	39.4
COc1ccc(Cl)cc1CNCCCn1ccnc1	-22.1
CCS(=O)(=O)CCNC1CCN(c2nc3ccc(Cl)cc3s2)CC1	85.2
Cc1nn(C)c(N(C)C)c1CNCc1ccccc1Cn1cccn1	33.8
CCC(NC(=O)c1ccoc1)c1ccccc1OCC(=O)N1CCCC1 (configuration not stated)	29.05
CCCc1nc(CN(CC)C(=O)c2ccc3c(c2)nnn3C)no1	52.8
CNC(=O)[C@H]1C[C@H]2CN(C(=O)Nc3ccc(F)cc3)C[C@@H]1O2	13.4
CN(c1ncnc2ccccc12)C1CCCN(c2cccnn2)C1 (configuration not stated)	52

Structure (SMILES)	INHIBITION [%]
CC(Cc1ccccc1F)C(=O)Nc1ccc(OCCC(N)=O)cc1 (configuration not stated)	-8.92
COCCN1CCC2(CC1)CN(C(C)=O)c1ccc(C)cc12	-33
O=C(NCC(O)c1ccccc1C(F)(F)F)c1cccnc1 (configuration not stated)	-2.97
O=C(CCc1nccs1)N1CCN(c2ccccn2)CC1	51.1
CC1CCC(NS(=O)(=O)CC(=O)Nc2ccccc2N2CCCC2)CC1 (configuration not stated)	-52.2
Cc1cc(C2CCCN(C(=O)c3c(C)noc3C)C2)n[nH]1 (configuration not stated)	-2.37
CCN1CC(CN(C)Cc2nc(-c3ccc(C)o3)oc2C)CC1=O (configuration not stated)	34.2
CCS(=O)(=O)N1CCC(NC(=O)c2cc(C(C)C)ccc2O)CC1	-7.1
c1ccc2sc(CN3CCCC3c3noc(C4CC4)n3)nc2c1 (configuration not stated)	78
CSc1nc2ncc3c(=O)n(C)ccc3n2n1	-3.73
CCc1nc(N)nc(N2CCCC3(CCOCC3)C2)c1C	50
Cc1nnc(N2CCNCC2)c(C(N)=O)c1C	41.5
CC(=O)Nc1cnc(-n2ccnc2)nc1	13.8
OC1(CN2CCCCC2)CCN(c2ccc(C(F)(F)F)cn2)C1 (configuration not stated)	59.4
Cc1ccc(-c2[nH][nH]c(=O)c2CCN)cc1	44.9
O=C(CCc1ccccc1)C1CCCN(C(=O)c2cncc(Cl)c2)C1 (configuration not stated)	42.5
CC(=O)NCc1nnc2n1CCN(c1ncnc3c(C)csc13)CC2	24.7
Cc1c(C(=O)O)oc2ccc(I)cc12	26.3
CSc1ncc(C(=O)N2C[C@@H]3CC[C@H]2CN(c2ncccn2)C3)cn1	14
NC1CCC(CN2CCCn3nc(CNC(=O)C4CCC4)cc3C2)CC1 (configuration not stated)	18.4
c1cncc(COCC2CC[C@H]3[C@H](CCN3CC3CCOCC3)O2)c1 (some centres not stated)	78.8
Cc1cccc(C(C)C)c1NC(=O)CN(C)C(C)c1nccs1 (configuration not stated)	73.6

Structure (SMILES)	INHIBITION [%]
CC(C)N1CCC(c2n[nH]cc2-c2ccnc(N)c2)C1 (configuration not stated)	26.5
CS(=O)(=O)N1CCN(C(=O)CCn2cccn2)CC1	17.32
Cn1ncc2c1CCCN(C(=O)C1CCC1)C2	10.855
COCc1cc(NCc2ccccc2OC)ncn1	12.6
CC(C(=O)N1CCCN(c2ncccc2C#N)CC1)n1cncn1 (configuration not stated)	11.4
COc1ccc(-c2cc(CN)ccc2F)c(OC)c1OC	30.9
COCCn1ccnc1CN(Cc1ccccn1)CC(C)C	44
Cc1cc(O)n(-c2ccccc2Cl)c(=O)c1C#N	50.4
CCS(=O)(=O)NCCCn1ncc2c(C)cccc21	4.35
CC(O)C(=O)N1CCC(c2[nH]ncc2-c2ccccc2)CC1 (configuration not stated)	1.66
O=C(C1CCOC1)N1CCc2ncnc(C3CC3)c2CC1 (configuration not stated)	-13.4
OCc1c(Cl)ncn1-c1ccc(F)cc1	52.8
CC(C)(C)c1ncc(C(=O)NCCNC(=O)Cc2ccccc2)s1	45.7
CCOc1c(F)cccc1C(=O)N(C)CCc1ccccn1	24.7
O=C(NCCc1c[nH]cn1)c1ccc(S(=O)(=O)NC2CCOC2)cc1 (configuration not stated)	4.68
O=C(CN1C(=O)CCNC1=O)N1CCC(c2ccc(F)cc2)C1 (configuration not stated)	33.4
Cc1ccc(C)c(-n2ncc(NC(=O)NC3(C)CCOC3)c2C)c1 (configuration not stated)	33.2
Cc1n[nH]c(C2CN(C(=O)CCc3cscn3)CCO2)n1 (configuration not stated)	40.75
Cc1cc(C)n(CCCC(=O)N2CCc3ncc(Cl)cc3C2)n1	-50.2
CNC(=O)CN(C)C(=O)c1cc(Cl)c(I)cc1OC	45.2
Cc1csc(N2CCN(C(=O)c3ccc(C)s3)CC2)n1	2.3
CC(C)c1nccc(CN2CCCC(O)(CN(C)C)C2)n1 (configuration not stated)	7.92

Structure (SMILES)	INHIBITION [%]
Cc1nccn1CCCNc1ccc(Cl)c(C#N)n1	-9.39
Cc1nnc(N2CC[C@H]3C[C@@H](C(=O)NC4CCCC4)O[C@H]3C2)s1	61.4
CN(C)C(=O)CN1CCCC(c2cncc(-c3cccc(Cl)c3)n2)C1 (configuration not stated)	35.2
CC(C)c1noc(CCCC(=O)N2CCN(Cc3ccsc3)CC2)n1	21.5
CCC(NC(=O)NCc1cccc(N(C)C)n1)c1cccs1 (configuration not stated)	-6.46
COCC(=O)NCc1cc(=O)n2c(n1)CN(Cc1ccoc1)CCC2	36.9
O=c1c2c[nH]c(N3CCOCC3)nc-2cn1C1CCS(=O)(=O)C1 (configuration not stated)	24
C[C@H]1CN(Cc2cccc(F)c2)C[C@@]12CCN(CC(=O)N(C)C)C2=O	19.8
CC(C)N(C)CC(=O)NCCc1nc(C(F)(F)F)cs1	-48.9
CNCC(=O)N1CCCCC1c1nccc(C)n1 (configuration not stated)	18.3
NCC1Cc2cc(-c3nccc(N4CCC(O)CC4)n3)cc(Cl)c2O1 (configuration not stated)	43.9
Cc1cncc(C2CCCN(C(=O)c3scnc3C)C2)n1 (configuration not stated)	51.7
CC(C)(C)C(CCO)NC(=O)Nc1ccncc1 (configuration not stated)	60.2
Cc1nn(C)c(C)c1S(=O)(=O)N1C[C@@H]2C[C@@H](C)O[C@@H]2C1	8.74
Cn1cc(C(=O)Nc2ccnc(Oc3ccccc3)c2)ccc1=O	16.8
CCCC(=O)N(CCCN1CCOCC1)c1nc2c(C)ccc(Cl)c2s1	42.7
COCCc1noc(CN2CCOC(Cn3cc(C)cn3)C2)n1 (configuration not stated)	-90.9
CN1CCC(Nc2cc(Cl)ccc2OCC(F)(F)F)C1=O (configuration not stated)	4.34
CCc1nc(CN(C)c2nccc(N3CCCC(O)C3)n2)no1 (configuration not stated)	20.3
CS(=O)(=O)NCc1cncc2c1CCN(C(=O)c1cccnc1)C2	4.57
Cn1ncc2c(N3CC[C@H](O)C3)nc(-c3ccncc3)nc21	19.8
OC1(CN2CCN(c3cccc(C(F)(F)F)c3)CC2)CNCCOC1 (configuration not stated)	41.5

Structure (SMILES)	INHIBITION [%]
O=C(CC1CN(Cc2ccccc2)CCO1)NC1CCSCC1 (configuration not stated)	35.1
CCNC(=O)[C@@H]1C[C@H](N)CN1C(=O)C1(c2ccc(OC)cc2)CCCC1	-12.7
CCn1nc(C)cc1C(=O)N1C[C@@H]2C[C@@H](C)O[C@@H]2C1	1.7
CN1CCN(C(=O)c2ccnc(N3CCOC(C(F)(F)F)C3)c2)CC1 (configuration not stated)	-14.1
CC(C)c1cc(C2CCN(C(=O)Cn3nc4ccccc4n3)CC2)[nH]n1	53.2
COc1ncccc1NC(=O)N(Cc1ccccn1)C1CC1	-47.6
CN1CCN(C=C2N=C(c3cc(-c4ccccc4F)n[nH]3)ON2)CC1	49.4
CNc1ncccc1CN1CCCCC1c1ccnc(N)n1 (configuration not stated)	32.3
COCCN1C[C@@H]2CC[C@H]1CN(C(=O)CCn1cc(Cl)cn1)C2	26.6
CC(C)[C@H]1CN(C(=O)CC2CCC2)C[C@@H]1N(C)C	3.06
COCCN1CCC(c2nc3ccc(-c4ccccc4)cn3n2)CC1	-18.4
Cc1ccc(C(=O)Nc2ccc(N(C)C)nc2)n1C	-130
COCc1cn(C2CCN(Cc3ccc(Cl)s3)CC2)nn1	5.23
Cc1ccc(-c2nc(CCNCc3ccncc3)co2)cc1	49.6
COc1cccc(-n2cc3[nH]c(=O)n(Cc4cccc(F)c4)n3c2=O)c1	36.3
O=S(=O)(C1CC1)N1CCC2(CC1)CN(Cc1nccs1)CCO2	23.3
Cc1ccc2c(c1)C1(CC2)CCN(CC(=O)O)CC1	19.5
O=C(Nc1nncs1)NC1CCCc2c1cnn2CCO (configuration not stated)	21.7
COc1ccc2cc(CNc3c(C)nn(C(C)C)c3C)ccc2c1	62.8
